Data on 26 molecules can be found in PubChem BioAssay (NCI).

Common to all, as to experiment: NCI-60 one-dose screen, 48 h (100 = growth as untreated, 0 = no growth, -100 = all killed)
Settings in all cases: 10 µM

Experiment [1] has as its system T-47D breast.
Experiment [2] deals with BT-549 breast.
The subject of experiment [3] is MDA-MB-435 melanoma.
Experiment [4] has as its system SW-620 colon.
Experiment [5] deals with MCF7 breast.
Experiment [6] concerns HCC-2998 colon.
Experiment [7] has as its system KM12 colon.
Experiment [8] relates to HCT-116 colon.

Compounds without any hit were thinned out: in the full panel of roughly 83,000, 20% have a hit.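 Values shown are percent growth following 48 h exposure of cells in 96-well plates to a single concentration of compound; below 10 was considered active.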 A number with no mark means an inactive call. Active and inactive are the calls of the source.

As to `O=C(CCCSc1nc(-c2ccccc2)cc(-c2ccc(Cl)cc2)n1)NO`, the growth in experiment [1] was 23.3%; in experiment [2], 38.6%; in experiment [3], 21.9%; in experiment [4], 17.4%; in experiment [5] it was 4.12% (active); in experiment [6] it was 12.7%. The growth in experiment [7] is 24.7%.
For the molecule `O=C(CSc1nccc(Nc2cccc3ccccc23)n1)c1ccc(Cl)cc1`, the growth was 76.1% in experiment [1]; 102% in experiment [2]; 101% in experiment [3]; 92.7% in experiment [4]; 99.5% in experiment [5]; 101% in experiment [6]. In experiment [7], the growth was 94.7%.
As for `COc1cc(C(=O)N2CCN(c3cc4c(cc3F)c(=O)c(C(=O)NO)cn4C3CC3)CC2)cc(OC)c1OC`, the growth is 82.7% in experiment [1]; 105% in experiment [2]; 105% in experiment [3]; 99% in experiment [4]; 99% in experiment [5]; 110% in experiment [6]. For the same molecule, the growth in experiment [7] is 104%.
As for `Nc1cc(-c2ccc(Cl)cc2)nn1-c1nc2ccccc2nc1Cc1ccccc1`, the growth is 85.5% in experiment [1]; 90.5% in experiment [2]; 86.8% in experiment [3]; 85.3% in experiment [5]; 72.8% in experiment [8]; 94.8% in experiment [6].
Turning to `CCCCCCCCCCCC[n+]1c(C)cc(N)c2ccccc21`, the growth is -14% (active) in experiment [1]; -29.7% (active) in experiment [2]; -6.75% (active) in experiment [3]; -0.77% (active) in experiment [5]; -4.63% (active) in experiment [8].
On to `COc1ccc2c(c1)CC=C1[C@@H]2CC[C@]2(C)C(=O)/C(=N/O)C[C@@H]12`, for which the growth in experiment [1] was 90.2%; in experiment [2] it was 88.8%; in experiment [3], 90.5%; in experiment [4] it was 78.4%; in experiment [6], 79.7%; in experiment [7] it was 92.6%.
In the case of `CCOc1ccccc1/C=N\N=C(\N)N/N=C/c1ccccc1OCC`, the growth in experiment [1] was 14.8%; in experiment [2], 36%; in experiment [3], -3.3% (active); in experiment [5], 8.26% (active); in experiment [8] it was 24.9%.
As for `COc1cccc(C2C(C#N)=C(N)Oc3cc(N)ccc32)c1` (stereo not drawn), the growth in experiment [1] is 10.4%; in experiment [2], 47.3%; in experiment [3], -30.5% (active); in experiment [4], 18.7%; in experiment [5] it was 12.1%; in experiment [6], 39.1%. The growth in experiment [7] is 24.6%.
As to `O=C(O)c1ccc(-n2cc(CNc3ccc(Cl)cc3)c(-c3ccccc3)n2)cc1`, the growth in experiment [1] was 89.4%; in experiment [2], 90.2%; in experiment [3], 91.9%; in experiment [4], 92.6%; in experiment [5], 87.4%; in experiment [6], 113%. Besides, the growth in experiment [7] is 87.8%.
As for `CC[C@@H]1NC(=O)[C@H]([C@H](O)[C@H](C)C/C=C/c2ccc(CN3C(=O)CCCC3=O)cc2)N(C)C(=O)[C@H](C(C)C)N(C)C(=O)[C@H](CC(C)C)N(C)C(=O)[C@H](CC(C)C)N(C)C(=O)[C@@H](C)NC(=O)[C@H](C)NC(=O)[C@H](CC(C)C)N(C)C(=O)[C@H](C(C)C)NC(=O)[C@H](CC(C)C)N(C)C(=O)CN(C)C1=O`, the growth was 25.3% in experiment [1]; 8.44% (active) in experiment [2]; 10.8% in experiment [3]; 56% in experiment [4]; 25.3% in experiment [5]; 69.6% in experiment [6]. Further, the growth in experiment [7] was 45.9%.
Take `O=C(N/N=C/c1ccc(Cl)cc1)c1ccc(Cc2n[nH]c(=O)c3cccnc23)cc1`: the growth in experiment [1] is 99.4%; in experiment [2] it was 100%; in experiment [3], 95.5%; in experiment [4], 113%; in experiment [5], 95.8%; in experiment [7], 108%.
Turning to `O=C1c2ccccc2C(=O)c2c1ccc(C(Br)Br)c2Cl`, the growth in experiment [1] was 22.7%; in experiment [3], 60%; in experiment [4], -23.4% (active); in experiment [5], 2.06% (active); in experiment [8], -62.7% (active); in experiment [6], 87.4%. Also, the growth in experiment [7] is 47.5%.
Consider `CC1=NN(C(=O)c2nn(-c3ccc(Cl)cc3)cc2O)C(=O)C1`, for which the growth in experiment [1] was 48.5%; in experiment [3], 59.8%; in experiment [4] it was 46.3%; in experiment [5], 52.4%; in experiment [8] it was 28.5%; in experiment [6], 54.1%.
Consider `CCN(CC)CCOc1cccc2c1C(=O)c1ccccc1C2=O`, for which the growth was 107% in experiment [1]; 100% in experiment [3]; 87.6% in experiment [4]; 92.1% in experiment [5]; 70.4% in experiment [8]; 102% in experiment [6]. The growth in experiment [7] was 98%.
Turning to `CC(C)(C)c1nn(-c2ccccc2)c2c1CC1(CN2Cc2ccc(Cl)cc2)C(=O)c2ccccc2C1=O`, the growth in experiment [1] is 75.5%; in experiment [2] it was 81.4%; in experiment [4] it was 85.6%; in experiment [5] it was 82.4%; in experiment [8], 52.6%; in experiment [6], 91.4%. The growth in experiment [7] was 89.6%.
With `CN(C)CCOc1cccc(NC2=C(Cl)C(=O)C(Nc3cccc(OCCN(C)C)c3)=C(Cl)C2=O)c1`, the growth in experiment [1] is -42.1% (active); in experiment [3], -68.6% (active); in experiment [4] it was -54.9% (active); in experiment [5] it was -40.8% (active); in experiment [8] it was -89.4% (active); in experiment [6], 11.6%. Further, the growth in experiment [7] is 34.4%.
For `Cc1ccc(NCCN(C)CC(C)O)c2c(=O)c3ccc(Cl)cc3sc12` (stereo not drawn), the growth was 49.7% in experiment [1]; -49% (active) in experiment [3]; -46.4% (active) in experiment [4]; 17.4% in experiment [5]; -48.8% (active) in experiment [8]; 18% in experiment [6]. Also, the growth in experiment [7] is 43.7%.
In the case of `O=S(=O)(O)c1ccc(Cl)cc1`, the growth in experiment [1] is 97.8%; in experiment [3], 109%; in experiment [4], 101%; in experiment [5], 91.4%; in experiment [8], 98.4%; in experiment [6] it was 98.9%. The growth in experiment [7] was 99.2%.
As to `CCN(CC)CCOc1ccc2c(c1O)C(=O)c1ccccc1C2=O`, the growth in experiment [1] is 97.2%; in experiment [3], 94.5%; in experiment [4], 67.9%; in experiment [5], 82.1%; in experiment [8], 44.9%; in experiment [6], 96.7%. Besides, the growth in experiment [7] is 98%.
In the case of `Cc1ccc(-n2nnnc2N)c(C)c1`, the growth in experiment [1] was 112%; in experiment [3], 102%; in experiment [4] it was 96%; in experiment [5], 95.9%; in experiment [8] it was 98.7%; in experiment [6], 95%. Further, the growth in experiment [7] is 108%.
With `Nc1ncnc2c1ncn2C1(CO)OCC(O)C(O)C1O` (stereo not drawn), the growth in experiment [1] is 96.2%; in experiment [3], 107%; in experiment [4], 110%; in experiment [5], 101%; in experiment [8] it was 108%; in experiment [6], 101%. For the same molecule, the growth in experiment [7] is 98.6%.
Take `O=C(CC(CC(=O)c1ccccc1)c1ccccc1O)c1ccccc1`: the growth in experiment [1] was 83%; in experiment [3] it was 99.1%; in experiment [4], 96.7%; in experiment [5] it was 89.3%; in experiment [8] it was 88.5%; in experiment [6], 105%. In experiment [7], the growth is 99.8%.
Consider `CC(CN(C)C)Oc1ccc(OC(C)CN(C)C)c2c1C(=O)c1ccccc1C2=O` (stereo not drawn), for which the growth in experiment [1] is 77.7%; in experiment [3] it was 46.1%; in experiment [4], 27.9%; in experiment [5], 16.1%; in experiment [8], 14.2%; in experiment [6], 57.4%. The growth in experiment [7] was 51.1%.
On to `C[n+]1c2ccccc2nc2ccccc21`, for which the growth in experiment [1] was 1.26% (active); in experiment [3], -40.9% (active); in experiment [4], 11.2%; in experiment [5], -19.4% (active); in experiment [8], -15.5% (active); in experiment [6], 50.6%. In addition, the growth in experiment [7] was 30.4%.
On to `CN(C)CCCOc1ccc(OCCCN(C)C)c2c1C(=O)c1ccccc1C2=O`, for which the growth in experiment [1] is -5.61% (active); in experiment [3] it was 3.12% (active); in experiment [4], 3.12% (active); in experiment [5] it was 8.41% (active); in experiment [8], 8.36% (active); in experiment [6], 16.7%. For the same molecule, the growth in experiment [7] is 6.87% (active).
Take `Cc1cn(-c2cc(F)cc(NC(=O)c3ccc(C)c(Nc4nccc(-c5cccnc5)n4)c3)c2)cn1`: the growth was 3.22% (active) in experiment [1]; -27.3% (active) in experiment [2]; 40.5% in experiment [4]; 16.8% in experiment [5]; 101% in experiment [6]; 15.6% in experiment [7].
